Measured values: PubChem BioAssay (Tox21)
Several values for one entry are separate records, joined by “and”; a condition that tells them apart may be missing. Equal entries are not always repeated. Records with an inconclusive call do not appear. Activity calls are given as the source filed them. Unless noted, calls follow the shape of the dose curve; as a rule, active = well fitted curve in the direction sought with a large enough effect in the repeat runs; inconclusive = weak or mixed curves; inactive = no such curve, though single readings can be large; an effect the other way counts as inactive or inconclusive.

Legend:
[1] = qHTS assay to identify small molecule agonists of the RXR signaling pathway - cell viability counter screen (AID 1159529); also: nearly all actives have a fitted effect of over 50% in size; also: potency is read from the fitted curve at half-maximal effect
Outline: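 Tox21 10K compounds were tested for cytotoxicity against GeneBLAzer RXR-alpha HEK 293T cells grown in 2% charcoal-stripped FBS. Exposure lasted 16 hr at 37 C, 5% CO2; viability read by CellTiter-Glo luminescence.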

[2] = qHTS assay to identify small molecule antagonists of the retinoid acid receptor (RAR) signaling pathway - cell viability counter screen (AID 1159551); also: nearly all actives have a fitted effect of over 35% in size; also: potency is read from the fitted curve at half-maximal effect
Outline: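 ATP-based viability, C3RL4 cells, 6 h at 37 C with 1 uM final retinol co-added after compound; luminescence read 30 min post CellTiter-Glo, RT.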

[3] = qHTS assay to identify small molecule antagonists of the retinoic acid receptor (RAR) signaling pathway (AID 1159552; also: nearly all actives have a fitted effect of over 50% in size; also: potency is read from the fitted curve at half-maximal effect)
Outline: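 Overnight-plated C3RL4 reporter cells get compound, then retinol to 1 uM final; plates sit 6 hr at 37 C, 5% CO2. A luciferase reagent is added and light output recorded after 30 min at room temperature.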

[4] = molecular target: Thyrotropin receptor (Homo sapiens) (UniProt P16473); test: qHTS assay to identify small molecule agonists of the thyroid stimulating hormone receptor (TSHR) signaling pathway (AID 1224843; calls by dose curve; also: nearly all actives have a fitted effect of over 45% in size; also: potency is read from the fitted curve at half-maximal effect)
Outline: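 Using 15 concentrations per compound in triplicate, cAMP production was monitored in TSHR-HEK293 cells after 30 min compound incubation at RT; HTRF reagents followed, with fluorescence intensity recorded after 1 h.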

[5] = qHTS assay to identify small molecule agonists of the retinoic acid receptor (RAR) signaling pathway (AID 1159553)
Outline: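 Quantitative high-throughput format: the Tox21 10K library was tested on C3RL4 RARE-luciferase cells for 6 hr at 37 C and 5% CO2, with luminescence measured after a 30 min room-temperature reagent step.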

[6] = qHTS assay to identify small molecule antagonists of the estrogen related receptor (ERR) signaling pathway from Tox21 library - cell viability counter screen (AID 1224834); also: nearly all actives have a fitted effect of over 30% in size; also: potency is read from the fitted curve at half-maximal effect
Outline: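 Compounds in DMSO were pinned onto ERR cells that had been incubated for 6 h, and the plates were held at 37 C for 17.5 h. CellTiter-Fluor reagent was then added and fluorescence was measured after 30 min.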

[7] = molecular target: Luciferin 4-monooxygenase (Photinus pyralis) (UniProt P08659); test: qHTS assay to identify small molecule inhibitors of firefly luciferase (AID 1224835); also: nearly all actives have a fitted effect of over 25% in size; also: potency is read from the fitted curve at half-maximal effect
Outline: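 Quantitative HTS format; KM concentrations of both substrates. Purified P. pyralis FLuc activity quantified from luminescence images.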

[8] = qHTS assay to identify small molecule agonists of the constitutive androstane receptor (CAR) signaling pathway - cell viability counter screen (AID 1224836); also: nearly all actives have a fitted effect of over 45% in size; also: potency is read from the fitted curve at half-maximal effect
Outline: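 Fluorescence from CellTiter-Fluor indicates live cells after 23 h exposure. The human hepatoma line expresses hCAR and a CYP2B6-2.2kb reporter. Incubation medium contains 0.75 uM PK11195 (final).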

[9] = qHTS assay to identify small molecule antagonists of the constitutive androstane receptor (CAR) signaling pathway - cell viability counter screen (AID 1224837); also: nearly all actives have a fitted effect of over 45% in size; also: potency is read from the fitted curve at half-maximal effect
Outline: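 Cells are seeded, rested 4 hr at 37 C/5% CO2, dosed with compound (15-point series) and 50 nM CITCO, incubated a further 23 hr, and then CellTiter-Fluor reagent is added before fluorescence is read. The line is HepG2 with stable hCAR and CYP2B6-2.2kb.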

[10] = molecular target: Nuclear receptor subfamily 1 group I member 3 (Homo sapiens) (UniProt Q14994); test: qHTS assay to identify small molecule antagonists of the constitutive androstane receptor (CAR) signaling pathway (AID 1224838);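 also: HepG2 cells stably expressing hCAR with CYP2B6 luciferase reporter stimulated by CITCO; nearly all actives have a fitted effect of over 40% in size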; also: potency is read from the fitted curve at half-maximal effect
Outline: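 Luminescence from a CYP2B6-2.2kb promoter reporter in hCAR-expressing HepG2 cells reflects CAR signaling. Cells received compounds at 15 concentrations and 50 nM CITCO (final), then incubated 24 h at 37 C/5% CO2.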

[11] = molecular target: Nuclear receptor subfamily 1 group I member 3 (Homo sapiens) (UniProt Q14994); test: qHTS assay to identify small molecule agonists of the constitutive androstane receptor (CAR) signaling pathway (AID 1224839); also: nearly all actives have a fitted effect of over 15% in size; also: potency is read from the fitted curve at half-maximal effect
Outline: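 Stable hCAR/CYP2B6-2.2kb HepG2 line in DMEM with 10% FBS; compounds (15 concentrations) and 0.75 uM PK11195 final, 24 h at 37 C/5% CO2, then ONE-Glo luminescence after 30 min.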

[12] = qHTS assay to identify small molecule antagonists of the estrogen related receptor signaling pathway with the pleiotropic PPARgamma coactivator (PGC) from Tox21 10K library - cell viability counter screen (AID 1224840; active = well fitted cell-killing curve with a large enough effect in the repeat runs, not every such curve was filed as active; also: nearly all actives have a fitted effect of over 40% in size; also: potency is read from the fitted curve at half-maximal effect)
Outline: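 Cell viability is measured by CellTiter-Fluor fluorescence in PGC/ERR cells that receive compounds after a 6-hour attachment period and are then incubated 17.5 hours at 37 C.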

[13] = qHTS assay to identify small molecule antagonists of the estrogen related receptor (ERR) signaling pathway - cell viability counter screen (AID 1224818);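 also: series mostly up to about 46 µM; viability measured after 17.5 h of compound exposure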
Outline: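 Quantitative high-throughput viability counter screen in ERR cells. Compounds (DMSO) incubated 17.5 h at 37 C; read-out was CellTiter-Fluor fluorescence.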

[14] = qHTS assay to identify small molecule antagonists of the estrogen related receptor signaling pathway with the pleiotropic PPARgamma coactivator (PGC) cell viability counter screen (AID 1224822; also: series mostly up to about 46 µM)
Outline: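 Cytotoxicity in the PGC/ERR cell line is assessed with CellTiter-Fluor, read as fluorescence intensity 30 min after reagent addition, following 17.5 h compound treatment at 37 C.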

[15] = qHTS assay to identify small molecule agonists of the estrogen related receptor signaling pathway with the pleiotropic PPARgamma coactivator (PGC) from Tox21 10K library (AID 1224842); also: nearly all actives have a fitted effect of over 15% in size
Outline: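 PGC/ERR reporter cells (NTP line) were seeded 2,000 per well, rested 6 h at 37 C/5% CO2, then pin-dosed with compounds in DMSO for 18 h at 37 C; luciferase read by One-Glo luminescence after 30 min at room temperature.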

[16] = qHTS assay to identify small molecule antagonists of the estrogen related receptor signaling pathway with the pleiotropic PPARgamma coactivator (PGC) from Tox21 10K library (AID 1224841; call rule not given here; also: actives are mostly falling curves and most rising ones were filed inactive; nearly all actives have a fitted effect of over 50% in size; also: potency is read from the fitted curve at half-maximal effect)
Outline: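 Cells stably carrying the PGC/ERR reporter, seeded at 2,000 per well, received pin-transferred compounds 6 h post-plating. Exposure lasted 18 h at 37 C. Signal: One-Glo luminescence.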

Measured: Potency

Chain of Nuclear receptor subfamily 1 group I member 3 (Homo sapiens) (Q14994 whole entry, looked up): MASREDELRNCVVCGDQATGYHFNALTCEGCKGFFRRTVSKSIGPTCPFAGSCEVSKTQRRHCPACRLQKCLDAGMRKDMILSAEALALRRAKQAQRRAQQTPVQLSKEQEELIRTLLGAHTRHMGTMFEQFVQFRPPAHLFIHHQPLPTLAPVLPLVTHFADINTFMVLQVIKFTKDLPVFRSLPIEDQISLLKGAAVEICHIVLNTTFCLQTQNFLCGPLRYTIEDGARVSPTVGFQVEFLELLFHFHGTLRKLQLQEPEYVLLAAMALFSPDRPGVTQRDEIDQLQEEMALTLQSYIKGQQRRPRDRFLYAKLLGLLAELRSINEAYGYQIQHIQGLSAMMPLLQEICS
Chain of Luciferin 4-monooxygenase (Photinus pyralis) (P08659 whole entry, looked up): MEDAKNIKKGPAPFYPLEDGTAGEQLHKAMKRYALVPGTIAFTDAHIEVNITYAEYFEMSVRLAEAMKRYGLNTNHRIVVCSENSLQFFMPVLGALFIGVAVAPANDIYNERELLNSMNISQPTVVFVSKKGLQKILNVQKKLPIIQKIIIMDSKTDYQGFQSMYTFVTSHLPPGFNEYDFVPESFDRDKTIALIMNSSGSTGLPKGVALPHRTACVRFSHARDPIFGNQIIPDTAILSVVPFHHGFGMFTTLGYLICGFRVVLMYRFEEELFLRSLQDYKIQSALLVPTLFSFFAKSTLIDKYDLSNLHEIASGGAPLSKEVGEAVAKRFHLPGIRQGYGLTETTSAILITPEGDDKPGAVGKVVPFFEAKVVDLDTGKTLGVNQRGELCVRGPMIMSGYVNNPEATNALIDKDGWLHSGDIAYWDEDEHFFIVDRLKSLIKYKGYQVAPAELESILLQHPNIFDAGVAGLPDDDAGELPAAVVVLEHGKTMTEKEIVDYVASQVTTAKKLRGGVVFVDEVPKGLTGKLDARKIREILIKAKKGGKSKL
Chain of Thyrotropin receptor (Homo sapiens) (P16473 whole entry, looked up): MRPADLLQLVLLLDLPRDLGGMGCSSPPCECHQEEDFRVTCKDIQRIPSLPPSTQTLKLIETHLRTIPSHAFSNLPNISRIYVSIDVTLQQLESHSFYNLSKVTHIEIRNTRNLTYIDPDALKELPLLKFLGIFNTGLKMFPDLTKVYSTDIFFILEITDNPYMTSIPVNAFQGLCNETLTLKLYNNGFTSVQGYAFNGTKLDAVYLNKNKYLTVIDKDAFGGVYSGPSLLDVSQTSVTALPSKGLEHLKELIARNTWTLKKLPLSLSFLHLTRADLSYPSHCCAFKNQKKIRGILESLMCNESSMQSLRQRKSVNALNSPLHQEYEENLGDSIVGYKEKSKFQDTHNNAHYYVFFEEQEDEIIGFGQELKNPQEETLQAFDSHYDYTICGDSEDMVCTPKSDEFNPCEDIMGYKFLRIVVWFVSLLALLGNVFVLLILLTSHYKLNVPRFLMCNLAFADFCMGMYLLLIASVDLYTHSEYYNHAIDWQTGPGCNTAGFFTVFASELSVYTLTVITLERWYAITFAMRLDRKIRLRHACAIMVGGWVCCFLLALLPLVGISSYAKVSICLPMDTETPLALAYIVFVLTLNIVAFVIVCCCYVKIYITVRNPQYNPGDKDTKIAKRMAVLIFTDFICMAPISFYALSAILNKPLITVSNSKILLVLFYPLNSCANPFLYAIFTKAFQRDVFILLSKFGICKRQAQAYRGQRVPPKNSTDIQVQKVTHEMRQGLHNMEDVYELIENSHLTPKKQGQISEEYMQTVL

Oc1cc(Cl)c(Cl)c(Cl)c1Cl
active: [3] 53.2 µM
inactive: [1] | [2] | [4]

[O]=[Cr](=[O])([OH])[O][Cr](=[O])(=[O])[OH]
active: [1] 0.0027 µM | [2] 17.4 µM and 27.3 µM | [6] 13.8 µM and 24.3 µM | [8] 15.5 µM and 15.3 µM | [9] 11 µM and 9.67 µM
inactive: [5] | [7] | [4]

N#CCCl
active: [1] 9.08 µM
not listed: [3] | [6] | [13] | [14] | [15] | [16]
inactive: all other assays above

CCCCC(CC)COC(=O)c1ccccc1C(=O)OCC(CC)CCCC (stereo unspecified)
active: [11] 17.2 µM | [4] 3.86 µM
not listed: [3] | [5] | [15] | [16]
inactive: all other assays above

CCCCC(CC)COC(=O)OOC(C)(C)C (stereo unspecified)
inactive: [1] | [2] | [5] | [6] | [7] | [8] | [9] | [10] | [11]

O=C1C[C@@H]2OCC=C3CN4CC[C@]56c7ccccc7N1[C@H]5[C@H]2[C@H]3C[C@H]46
inactive: [1] | [2] | [5] | [6] | [12] | [15] | [4]

CCCCCON=O
not listed: [3] | [12] | [13] | [14] | [16]
inactive: all other assays above

O=C(O)CCCCCCNC1c2ccccc2CCc2ccccc21
inactive: [1] | [2] | [5] | [6] | [7] | [8] | [9] | [12] | [4]

CCc1cccc(C)c1N(C(=O)CCl)[C@@H](C)COC
active: [11] 19.3 µM | [16] 30.6 µM | [4] 34.4 µM
not listed: [3] | [6] | [13] | [14]
inactive: all other assays above

Oc1ccc2[nH]cc(CCCCN3CC=C(c4ccccc4)CC3)c2c1
inactive: [1] | [2] | [3] | [8] | [9] | [15] | [4]
active: [16] 5.96 µM

Nc1nc(N)c(N)c(N)n1
inactive: [1] | [2] | [5] | [7] | [4]

O=Cc1ccccc1
not listed: [3] | [13] | [14] | [15] | [16]
inactive: all other assays above

CC1(C)C(C=C(Cl)Cl)C1C(=O)OC(C#N)c1ccc(F)c(Oc2ccccc2)c1 (stereo unspecified)
not listed: [3] | [4] | [13] | [14]
inactive: all other assays above

O=c1[nH]c2cc(Cl)ccc2n1C1CCNCC1
not listed: [3] | [13] | [14] | [15] | [16]
inactive: all other assays above

[O-][Cl+3]([O-])([O-])O
inactive: [1] | [2] | [6] | [7] | [8] | [9]

COc1c2c(cc3c1OCO3)CCN(C)C2
inactive: [1] | [2] | [5] | [6] | [7] | [8] | [9] | [10] | [4]

Clc1ccc(C(Cl)(Cl)Cl)cc1Cl
inactive: [1] | [2] | [6] | [7] | [8] | [9] | [10] | [12]

CSC(C)(C)/C=N/O
not listed: [3] | [5] | [13] | [14] | [15] | [16]
inactive: all other assays above

CNC(=O)/C=C(\C)OP(=O)(OC)OC
not listed: [3] | [5] | [13] | [14] | [16]
inactive: all other assays above

C=Cc1cccc(CCl)c1
inactive: [1] | [2] | [6] | [7] | [8] | [9] | [11] | [4]

C=C(C)C(=O)[O][Sn]([CH2]CCC)([CH2]CCC)[CH2]CCC
inactive: [11]
active: [1] 1.1 µM | [2] 7.7 µM | [6] 1.72 µM | [7] 35.6 µM | [8] 770 nM | [9] 864 nM | [10] 0.273 µM | [4] 0.486 µM

CC(=O)[O][Pb]([c]1ccccc1)([c]1ccccc1)[c]1ccccc1
active: [1] 2.45 µM | [2] 9.69 µM | [6] 2.73 µM | [7] 22.4 µM | [8] 5450 nM | [9] 7700 nM | [10] 1.54 µM | [12] 3.06 µM | [16] 6.86 µM
inactive: [11] | [15]
